CYP2C19 inhib – blockers of cytochrome P450 2C19 activity – biochemical, luminescence, ADME assay, primary screen | P33261 | CYP2C19 Supersomes, luciferin-H EGE luminescence, 30 min | inhibition, % at 5 µM | 21% of 96,000 active | AID 778, 2007;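 active = CYP2C19 inhibition above a set limit at 5 µM in the primary screen, cut at about 50% in these data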
D1 mod – D1 CRE-luciferase signal change, two-sided – cell-based, HEK293 D1, dopamine EC30, D1 allosteric modulator project, primary screen; B-score at 10 µM; dopamine EC30 potentiation; actives deviate in either direction; 5.9% of 58,000 active; D(1A) dopamine receptor (Homo sapiens), P21728; AID 641, 2007;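 active = luminescence count or its row- and column-corrected plate score outside the 99.7% band of the plate's sample wells, on either side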
CYP2C19 act – human CYP2C19 activators, primary screen, biochemical, luminescence | Cytochrome P450 2C19 (Homo sapiens), P33261 | recombinant CYP2C19, luciferin-H EGE luminescence; active compounds read high; 0 = fully inhibited enzyme, 1 = untreated enzyme | activation factor at 5 µM | 96,000 tested, under 10 active | AID 1025, 2008;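 active = activation factor of at least 2 at 5 µM in the primary screen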
CYP2C9 activ – human CYP2C9 activators, primary screen, biochemical, luminescence | Cytochrome P450 2C9 (Homo sapiens), P11712 | recombinant CYP2C9, luciferin-H conversion; active compounds read high; factor 1 = untreated enzyme, 0 = blocked | activation factor at 5 µM | 1.4% of 96,000 active;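 active = activation factor of 2 or more for CYP2C9 at a 5 µM dose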
CYP2C9 inhib – blockers of cytochrome P450 2C9 activity – biochemical, luminescence, ADME assay, primary screen. inhibition, % at 5 µM. 20% of 96,000 active. P11712. CYP2C9 Supersomes, luciferin-H conversion;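 active = blocking of liver enzyme CYP2C9 beyond about 50% at 5 µM, limit read from the data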
hDAT+cocaine – changed hDAT dopamine uptake under cocaine IC80, either direction, primary screen, cocaine antagonist project, cell-based, LLC-PK1 hDAT, [14C]-dopamine uptake, MLSMR | AID 449768, 2010 | B-score at 10 µM | 1.3% of 110,000 active | LLC-PK1 hDAT cells, [14C]-dopamine uptake with cocaine IC80; actives deviate in either direction;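 active = Z score or B-score, a plate-position-corrected score, falls beyond the plate's 99.7% confidence bounds, in either direction; inactive = both scores lie inside the 99.7% bounds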
Target sequence (Q01959 whole entry, looked up): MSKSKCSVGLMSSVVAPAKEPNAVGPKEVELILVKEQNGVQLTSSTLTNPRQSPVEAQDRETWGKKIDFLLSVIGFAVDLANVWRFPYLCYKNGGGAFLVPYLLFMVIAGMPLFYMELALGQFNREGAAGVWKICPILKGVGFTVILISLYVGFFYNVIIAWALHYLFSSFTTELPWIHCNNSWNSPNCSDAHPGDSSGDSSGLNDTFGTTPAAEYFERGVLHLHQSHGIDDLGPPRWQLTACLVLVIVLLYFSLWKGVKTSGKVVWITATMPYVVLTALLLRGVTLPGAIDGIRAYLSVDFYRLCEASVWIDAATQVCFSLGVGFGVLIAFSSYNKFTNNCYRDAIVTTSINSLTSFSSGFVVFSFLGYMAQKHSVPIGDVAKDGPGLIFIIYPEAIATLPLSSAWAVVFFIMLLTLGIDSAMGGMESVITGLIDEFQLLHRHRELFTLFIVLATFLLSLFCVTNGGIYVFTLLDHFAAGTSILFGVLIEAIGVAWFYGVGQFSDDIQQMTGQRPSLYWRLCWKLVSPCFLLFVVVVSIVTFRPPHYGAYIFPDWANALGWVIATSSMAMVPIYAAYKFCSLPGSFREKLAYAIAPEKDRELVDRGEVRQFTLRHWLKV
Large screens that a line does not name were inactive. Only some compounds are listed: those with a hit (about 28% of all), similar ones and a draw of the others.

COc1ccc2c3c(cccc13)N(C)N=C2C	CYP2C19 inhib 74, CYP2C9 inhib 63 (no result: D1 mod, hDAT+cocaine)
COC(=O)C1CCN(C(=O)C2CCCCC2)CC1	CYP2C19 inhib 65.9
Cc1ccc(NC(=O)N2CCC(C(=O)Nc3ccc(C)cc3C)CC2)cc1	none (no result: CYP2C19 inhib, D1 mod, CYP2C19 act, CYP2C9 activ, CYP2C9 inhib)
COc1cccc(N2CCN(C(=O)c3ccc(=O)oc3)CC2C)c1 (configuration not stated)	none
O=C(CCn1nnc(-c2cccs2)n1)NCc1ccccc1Cl	CYP2C9 inhib 64.7
CC(C)C(NS(=O)(=O)c1cccc2nsnc12)C(=O)Nc1nc2ccc(Cl)cc2s1 (configuration not stated)	none (no result: D1 mod, hDAT+cocaine)
O=S(=O)(NCC(c1cccnc1)N1CCN(c2ccc(F)cc2)CC1)c1ccc(F)cc1 (configuration not stated)	CYP2C19 inhib 83.5, CYP2C9 inhib 72.2
CCOc1nc(Nc2ccc(OC)c(Cl)c2)nc(N2CCN(c3ccc(OC)cc3)CC2)n1	CYP2C9 inhib 67.1 (no result: D1 mod)
COc1cc(C(=O)NCCC(=O)NCCN2CCOCC2)cc(OC)c1OC	none
COc1ccc(CNC(=O)c2cccc3c2C(=O)N(Cc2cccnc2)C3)cc1	CYP2C19 inhib 55, CYP2C9 inhib 76
Cc1sc(NC(=O)c2ccccc2)c(C(=O)NC(C)C)c1C	CYP2C9 inhib 53 (no result: D1 mod)
CSc1nc(N)nc(SCC(=O)CC(=O)OC(C)C)c1C#N	none (no result: D1 mod)
Cc1ccc2sc(NC(=O)CSc3nc(C)cc(C)c3C#N)nc2c1	CYP2C19 inhib 68, CYP2C9 inhib 68 (no result: D1 mod)
CCCN(CCC)CC(=O)Nc1cccc2c1OCO2	none (no result: D1 mod)
O=C(CN1C(=O)NC2(CCCCCC2)C1=O)Nc1ccc(S(=O)(=O)N2CCOCC2)cc1	none (no result: D1 mod)
CCOC(=O)C1CCN(Cc2coc3c(Cl)cc(Cl)cc3c2=O)CC1	none (no result: D1 mod)
CCn1c2ccccc2c2nnc(SCC(=O)Nc3ncccn3)nc21	none
CCOC(=O)c1csc(NC(=O)c2ccccc2)n1	CYP2C19 inhib 74
Cc1c(C(=O)N(C)C)sc(NC(=O)c2cccc([N+](=O)[O-])c2)c1C#N	none (no result: D1 mod)
COc1ccc(N(CC(=O)Nc2cc(Cl)ccc2OC)S(=O)(=O)c2c(C)noc2C)cc1	CYP2C19 inhib 90, CYP2C9 inhib 89 (no result: D1 mod)
CCn1c(SCC(=O)Nc2nccs2)nnc1-c1ccc(S(=O)(=O)N2CCCCCC2)cc1	CYP2C9 inhib 51.5 (no result: D1 mod)
COc1ccc(Cn2c(=O)c3c(nc(NCCO)n3C)n(C)c2=O)cc1	none (no result: D1 mod)
Cc1ccc(OC(=O)COc2ccccc2)c(-n2nc3ccccc3n2)c1	none (no result: D1 mod)
O=C(CCNS(=O)(=O)c1ccc(Cl)cc1)N1CCC2(O)CCCCC2C1 (configuration not stated)	none
CCOC(=O)/C=C1\SCC(=O)N1Cc1ccc(Br)cc1	none (no result: CYP2C19 inhib, CYP2C19 act, CYP2C9 activ, CYP2C9 inhib)
CCc1nnc(NC(=O)CC(CN(C)S(=O)(=O)c2ccccc2)c2ccccc2)s1 (configuration not stated)	none (no result: D1 mod)
COc1ccc(OC)c(NC(=O)CN(c2ccc(C)cc2)S(=O)(=O)c2c(C)noc2C)c1	D1 mod 4.6
CSc1ccc(C2Nc3ccccc3-c3cc(C)nn32)cc1 (configuration not stated)	CYP2C19 inhib 50
COc1ccccc1C1C(C#N)=C(N)Oc2cc(C)n(CCCn3ccnc3)c(=O)c21 (configuration not stated)	CYP2C19 inhib 90.0, CYP2C9 inhib 100.0
Cc1ccc(S(=O)(=O)C(CCC(=O)N2CCOCC2)S(=O)(=O)c2ccc(C)cc2)cc1	none
COc1cc(S(=O)(=O)NCC2CCCO2)ccc1Br (configuration not stated)	CYP2C9 activ 2.6 (no result: D1 mod)
O=C(Nc1ccc2nc3n(c(=O)c2c1)CCCCC3)c1ccccn1	CYP2C9 inhib 53
CC(C)=C1C2CCC1C1C(=O)N(NC(=O)COc3ccc(C(C)(C)C)cc3)C(=O)C21 (configuration not stated)	none (no result: D1 mod)
Fc1ccccc1/C=N/n1cnnc1	none (no result: D1 mod)
c1ccc(-c2nc(CSc3nnnn3-c3ccccc3)cs2)cc1	CYP2C19 inhib 97.1, CYP2C9 inhib 50.5
CCSCc1nnc(SCC(=O)Nc2nc3ccccc3s2)n1C	CYP2C9 inhib 63
COC(=O)c1ccc(-c2ccc(OC)c([C@H]3[C@H]4C=CC[C@@H](C)[C@@H]4C(=O)N3Cc3ccccc3)c2)cc1	none (no result: CYP2C19 inhib, D1 mod, CYP2C19 act, CYP2C9 activ, CYP2C9 inhib)
CCC(c1nnnn1CCc1ccccc1)N(Cc1ccco1)Cc1cc2c(C)ccc(C)c2[nH]c1=O (configuration not stated)	CYP2C19 inhib 93, CYP2C9 inhib 94
COC(=O)CCCC1=CC2=C(c3ccccc3)C(=O)C(C)(OC(=O)C3CCCC3)C(=O)C2=CN1Cc1ccc2c(c1)OCO2 (configuration not stated)	none (no result: CYP2C19 inhib, D1 mod, CYP2C19 act, CYP2C9 activ, CYP2C9 inhib)
COC(=O)CN(C(=O)CSc1nnc(-c2cccc(OC)c2)o1)c1ccc(OC)cc1	CYP2C9 inhib 60.1
COc1ccc(O)c(C(=O)c2cnc3onc(C)c3c2)c1	CYP2C19 inhib 83 (no result: D1 mod)
Cc1cc(C(=O)NCc2cccs2)c(C)o1	CYP2C19 inhib 50
COc1ccc(NC(=O)C(C)Sc2ccccc2)cc1 (configuration not stated)	CYP2C19 inhib 50.6, CYP2C9 inhib 64.3 (no result: D1 mod)
CCC(C)(C)n1nnnc1C(c1ccc(O)c(OC)c1)N1CCN(c2nc3ccccc3s2)CC1 (configuration not stated)	CYP2C9 inhib 77.3
COc1ccc2nc(NC(=O)Cc3cccs3)sc2c1	none (no result: D1 mod)
c1ccc(Cc2nnc3sc(-c4ccc5c(c4)OCO5)nn23)cc1	D1 mod 6.21 (no result: CYP2C19 inhib, CYP2C19 act, CYP2C9 activ, CYP2C9 inhib)
CC(=O)c1c(C)[nH]c(C(=O)NCCc2ccccc2)c1C	D1 mod -3.5
CCCCCc1cc(=O)oc2c(C(CCN3CCCC(C)C3)c3cc(OC)c(OC)c(OC)c3)c(OC)cc(OC)c12 (configuration not stated)	hDAT+cocaine -2.85 (no result: CYP2C19 inhib, D1 mod, CYP2C19 act, CYP2C9 activ, CYP2C9 inhib)
COc1cccc(NC(=O)N2CCCC(C(=O)NCc3ccc(F)cc3)C2)c1 (configuration not stated)	none (no result: CYP2C19 inhib, D1 mod, CYP2C19 act, CYP2C9 activ, CYP2C9 inhib)
O=c1oc2ccccc2c(O)c1CN1CCCCC1	CYP2C19 inhib 52, CYP2C9 inhib 94
CC1CCC(NC(=O)CC2Oc3ccccc3NC2=O)CC1 (configuration not stated)	CYP2C9 activ 2.3
O=C(Nc1ccc(SC(F)F)cc1)C1=COCCO1	none
Cc1cccc(NC(=O)Cc2ccc(F)cc2)c1	CYP2C19 inhib 96, CYP2C9 inhib 58 (no result: D1 mod)
O=C(CCc1ccccc1)NC(=S)Nc1cc(C(F)(F)F)ccc1N1CCOCC1	CYP2C19 inhib 88.2, CYP2C9 inhib 93.0 (no result: D1 mod)
COc1ccc(Cl)cc1Nc1nc(N2CCCC2)nc(N2CCCC2)n1	none (no result: D1 mod, hDAT+cocaine)

Screening data: PubChem BioAssay, several laboratories
